NS1 inh: qHTS Assay for Inhibitors of Influenza NS1 Protein Function; Potency, µM (titrated, usually from 46.1 µM), without a hit: at the highest dose activity, positive = more growth; 270,000 tested, 0.4% active; calls by dose curve; further: actives are rising curves; nearly all actives have a fitted effect of over 50% in size
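In this qHTS, NS1 from influenza A is expressed in budding yeast, where it slows growth. Cells are switched from glucose to 2% galactose medium (pH 6.0, -URA), treated with compound, and growth recovery is read at OD600.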
Sm TGR block: qHTS Assay for the Inhibitors of Schistosoma Mansoni Peroxiredoxins | Schistosoma mansoni thioredoxin glutathione reductase (TGR), Q962Y6 | purified TGR, DTNB reduction, TNB absorbance 405 nm | Potency, µM (highest dose often 114 µM), for inactives: at the highest dose activity change, negative = inhibition, usual class: inhibitors | 360,000 tested, 3% active | AID 485364, 2010; further: on the % scale 0 is the no-effect control and ±100 the full control effect; nearly all actives have a fitted effect of over 60% in size
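Kinetic colorimetric format: TGR-catalysed, NADPH-driven DTNB reduction monitored via TNB absorbance. Enzyme dispensed at 20 nM; compound exposure 15 min at room temperature before reaction start.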
Pf growth 48h: Primary qHTS for delayed death inhibitors of the malarial parasite plastid, 48 hour incubation. P. falciparum luciferase growth in erythrocytes, 48 h. Potency, µM (doses to about 28.7 µM), for the others: at the highest dose activity change, negative = inhibition, hits mostly inhibitors. 310,000 tested, 5.9% active; further: on the % scale 0 is the no-effect control and ±100 the full control effect
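Luciferase-expressing P. falciparum in infected erythrocytes (2% hematocrit, 0.1% parasitemia final) in RPMI 1640/0.5% Albumax were exposed to compound for 48 hours at 37 C, 5% CO2; growth read as luminescence.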
Pf growth 96h: Primary qHTS for delayed death inhibitors of the malarial parasite plastid, 96 hour incubation | P. falciparum luciferase reporter growth, 96 h | Potency, µM (top dose mostly 28.7 µM), inactives show at the top dose activity change, negative = inhibition, usual class: inhibitors | 320,000 tested, 6.9% active; further: on the % scale 0 is the no-effect control and ±100 the full control effect
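Plates of compound plus infected erythrocytes (2% hematocrit, 0.05% parasitemia final) incubate 96 hours, 37 C, 5% CO2. Detection reagent added; reduced luminescence from the parasites' luciferase reporter flags inhibition.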
AMA1-RON2 inh: qHTS for Inhibitors of AMA1-RON; Towards Development of Antimalarial Drug Lead: Primary Screen; Plasmodium falciparum AMA1 (3D7) - RON2 peptide interaction; AlphaScreen AMA1-biotinylated RON2 peptide binding; Potency, µM (series often up to 58.2 µM), without a hit: top-dose activity change, negative = inhibition, hits mostly inhibitors; 360,000 tested, 0.2% active;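 further: 0% = vehicle wells and -100% = peptide control; nearly all actives have a fitted effect of over 45% in size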
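AMA1 (3D7) with his tag at 25 nM final met compounds first, then biotinylated RON2 peptide at 25 nM; detection used donor plus acceptor beads, 10 µg/mL apiece, read by AlphaScreen after 30 min at room temperature.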
* hit, by the source's call; ? = inconclusive; . = not tested or not shown; ! = not confirmed by another sample; [ ] = another dose, or the depositor's remark. This is a sample that favours compounds with a hit; in the whole collection about 11% have one here. Unless noted, the call rests on the fitted dose curve; in most records, active means well fitted curve in the direction sought with a large enough effect; inconclusive means small, poorly fitted or top-dose-only effect, or another doubt; inactive means no such curve, though single readings can be large; an effect the other way counts as inactive or inconclusive. Potency means the concentration at half of the fitted maximal effect.

SMILES	NS1 inh	Sm TGR block	Pf growth 48h	Pf growth 96h	AMA1-RON2 inh
Cc1ccc(NS(=O)(=O)c2ccc3c(c2)oc(=O)n3C)cc1	11%	-7%	1%	2.6µM*	2%
CCC(NC(=O)c1ccccc1NC(=O)c1ccco1)C(=O)NNC(=O)c1ccncc1 (stereo unspecified)	-2%	-3%	?	?	82%
Cc1ccc2c(CC(=O)Nc3ccc4nc(N5CCOCC5)sc4c3)coc2c1	.	.	.	.	12%
c1ccc(-c2cc3nccc(-c4ccccn4)n3n2)cc1	-10%	9%	247%	335%	34%
CCCCN(CCCC)CCNC(=O)c1cc(-c2cccnc2)nc2ccc(S(=O)(=O)N3CCC(C)CC3)cc12	.	15%	.	.	.
O=C(NN1CCOCC1)c1cc(-c2cccc(Cl)c2)nc2ccccc12	-10%	12%	1%	25%	4%
S=C(NC1CCCCC1)N1CCOCCOCCN(C(=S)NC2CCCCC2)CCOCCOCC1	9%	0%	?	10µM*	?
COc1ccc(NC(=O)C2CCCN(C(=O)c3ccc(Cl)cc3)C2)cc1Cl (stereo unspecified)	.	-14%	?	?	6%
Cc1csc(NC(=O)C2CCN(S(=O)(=O)c3ccc4c(c3)oc(=O)n4C)CC2)n1	5%	2%	.	3.3µM*	0%
COC(=O)[C@@]12C[C@@H](CC(=O)NCCCCc3ccccc3)C(=O)N(Cc3ccc4c(c3)OCO4)C1=CCC(C)(C)C2	.	.	.	.	6%
O.O.O.O.O.O.O.O=S(=O)([O-])[O-].[Co+2]	.	.	6.7µM*	1.7µM*	.
C#CCOCCOCCOCCNc1nc(N2CCOCC2)nc(N2CCN(C(=O)[C@H](Cc3cc4ccccc4[nH]3)n3cc([C@@H](N)C(C)CC)nn3)CC2)n1 (stereo partly specified)	-3%	-21%	?	2.9µM*	-2%
Cc1ccc(CCNC(=O)CCCc2nnc3n(C)c(=O)c4sccc4n23)cc1	.	0%	.	.	.
O=C(NNC1=Nc2ccccc2SC1)c1ccccc1F	-1%	-1%	?	?	35%
CC(C)C[C@H](NC(=O)c1[nH]cnc1C(=O)N[C@@H](Cc1ccccc1)C(=O)OC(C)(C)C)C(=O)OC(C)(C)C	9%	-8%	9.3µM*	?	90%
CN(Cc1ccccc1)CC(O)COc1ccc(CNCc2cccnc2)cc1 (stereo unspecified)	1%	-21%	9.3µM*	8.3µM*	13%
CC(=O)NC12CC3CC(C1)CC(C(=O)Oc1ccc(N(C)S(=O)(=O)c4cc(C)ccc4C)cc1)(C3)C2	.	1%	?	13µM*	-8%
Cc1ccc(C)c(Cn2nnc3c(=O)[nH]c(C(=O)NCc4ccco4)nc32)c1	-11%	?	-10%	?	62%
O=C(Oc1c(CN2CCOCC2)cc(Cl)c2cccnc12)c1ccccc1	.	-15%	?	?	-73%
c1ccc2c(c1)CC/C2=N/Nc1nc2ccccc2[nH]1	.	-3%	2.6µM*	?	8%
CN(C)c1ccc(NC(=O)CSc2nnc(C3CCCCC3)n2N)cc1	9%	-35%	23%	3%	-3%
CN1CCC(=C2c3ccccc3CC(=O)c3sccc32)CC1	-2%	50µM*!	15µM*	10µM*	-3%
CCc1ccccc1Nc1nn2c(=O)c3ccc(C(=O)NCCCOC(C)C)cc3nc2s1	.	4%	13µM*	?	.
O=C(Cn1c(=O)oc2cc(S(=O)(=O)N3CCCCCC3)ccc21)NC1CCCCCCC1	-59%	0%	.	12µM*	-6%
Cc1cc(/C=C2\C(=N)N3N=CSC3=NC2=O)c(C)n1Cc1ccccc1	4%	-16%	5%	52%	36%
SMILES	NS1 inh	Sm TGR block	Pf growth 48h	Pf growth 96h	AMA1-RON2 inh
Cc1nnsc1C(=O)Oc1ccc(C#N)cc1	.	16µM*	.	.	.
CCOc1ccc(OCC)c(NC(=O)CC2Oc3ccc(C)cc3NC2=O)c1 (stereo unspecified)	5%	-11%	.	10µM*	-9%
CS(=O)(=O)N1CCN(c2ccccc2NC(=O)Nc2cccc(Cl)c2)CC1	-2%	-10%	-12%	-18%	3%
Cc1ccc(Cn2cc(C(=O)c3ccc(F)cc3)c(=O)c3cc4c(cc32)OCO4)cc1	.	-9%	.	.	.
COc1cccc(NC(=O)CSc2nc3c(sc4ccccc43)c(=O)n2CCN(C)C)c1	.	4%	?	?	43%
COc1ccc(NC(=O)C(Cc2cc(C)cc(C)c2)C(C)C(=O)O)cc1 (stereo unspecified)	2%	4%	-2%	?	-8%
N#Cc1cc(-c2ccccc2)cn(Cc2c(Cl)cccc2Cl)c1=O	-3%	-12%	?	1.7µM*	-5%
CS(=O)(=O)N(CC(=O)NCCSCc1ccccc1)c1ccccc1Cl	-19%	-3%	0%	12%	-1%
CC(C)Cn1cnc2c(c(-c3ccccc3)c(-c3ccccc3)n2Cc2ccco2)c1=N	3%	6%	.	2.1µM*	-11%
O=C(Nc1ccc(Cl)cc1)Nc1nc(-c2ccccc2O)cs1	8%	17%	1.7µM*	?	43%
CCc1ccccc1-n1ncc(C(=O)Nc2ccc(OC)cc2)c1C	.	.	.	.	29%
CCN(CC)c1ccc(C(=C2C=CC(=[N+](CC)CC)C=C2)c2ccc(N(CC)CC)cc2)cc1	.	.	.	.	2.2µM*
Cc1ccc(CNC(=O)c2oc3ccc(S(=O)(=O)N4CCCC(C)C4)cc3c2C)cc1 (stereo unspecified)	.	4%	.	.	.
CCOC(=O)n1c(=O)oc2cc(S(=O)(=O)N3CCOCC3)ccc21	-3%	1%	15%	.	1%
O=C1OCC2=C1C(c1ccc(F)cc1)c1cc3c(cc1N2)OCO3 (stereo unspecified)	.	-1%	8%	33%	-19%
CCOc1ccc2[nH]c3c(NCCc4ccc(OC)c(OC)c4)ncnc3c2c1	-3%	-3%	4.7µM*	3.7µM*	-29%
Cc1noc(C)c1C(=O)Nc1nc(C23CC4CC(CC(C4)C2)C3)cs1	-18%	2%	12µM*	1%	-11%
O=C(Nc1ccccc1N1CCCC1)c1ccc(Cl)c(S(=O)(=O)N2CCOCC2)c1	.	-7%	12µM*	8.3µM*	4%
COc1ccc(CN2CCNC(=O)C2CC(=O)N2CCCCO2)cc1OC (stereo unspecified)	-8%	?	35%	0%	6%
CCn1cc(S(=O)(=O)c2ccc(OC)cc2)c(=O)c2cc(F)c(N3CCN(C)CC3)cc21	6%	2%	4%	8.3µM*	0%

Screens as filed in PubChem BioAssay.
